Screening data as filed in PubChem BioAssay.
The sample as a whole holds a higher share of hits than the screen did.
Tg IFNy HTS: inhibitors of Toxoplasma gondii growth with IFN-gamma | AID 1259416 | Toxoplasma gondii growth in IFN-gamma-treated host cells; stronger effect = lower value | hit rate 3.8% among 69,000 | activity change, negative = inhibition, % (test concentration not listed); in the data active = activity change below about -70%, passing the limit was not always enough;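 note: host cells are HeLa cells infected with Toxoplasma gondii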
Starred values were filed as active, the others as inactive.

SMILES	Tg IFNy HTS
COc1ccc(-c2nc(C)c(CCNS(=O)(=O)c3ccccc3)s2)cc1	154.0
O=C(O)c1ccccc1	12.0
CCc1ccc(NC(=O)c2c(O)c3cccnc3n(-c3ccc(F)cc3)c2=O)cc1	80.2
CO[C@H]1CN(C)C(=O)c2cccc(C#N)c2OCC[C@@H]2CC[C@@H](OC)[C@@H](CN(C)C(=O)[C@@H]1C)O2	-34.7
CCc1cnc(C)nc1N1CCN(Cc2ccc3c(c2)OCO3)C(=O)C1	-85.2*
OC1(c2ccccc2)c2ccccc2-c2ccccc21	25.5
COc1ccc2c(c1)c(CC(=O)OCC(=O)O)c(C)n2C(=O)c1ccc(Cl)cc1	11.6
CCOc1cccc(C2c3[nH]c4ccccc4c3CCN2C(=O)c2cccc(Cl)c2)c1 (stereo not given)	-122.5*
O=C(Cn1ncc2c(N3CCN(c4ccccn4)CC3)ncnc21)Nc1cccc(Br)c1	-98.8*
c1cncc(COCC2CNCc3nccn3C2)c1 (stereo not given)	-81.8*
COC(=O)c1sc(SC)c(S(=O)(=O)c2ccc(Cl)cc2)c1C	-6.1
CCOC(=O)c1nc(NCc2ccc(C)cc2)c2ccccc2n1	6.8
CCc1ccc(CNC(=O)c2c(O)c3cccnc3n(-c3cccc(OC)c3)c2=O)cc1	-14.4
CC(C)(C)C1CCc2onc(C(=O)NCC(C)(C)N3CCCCC3)c2C1 (stereo not given)	-14.6
COc1cc(C)c(C(c2ccc(N(C)C)cc2)c2ccc(N(C)C)cc2)cc1C	-96.7*
Cc1ccc(Nc2nc(C(=O)NC3CCCC3)nc3ccccc23)cc1	-35.5
COc1ccccc1-c1nc(CN(C)S(=O)(=O)c2ccc(C)c(C)c2)c(C)o1	-43.7
COc1ccc2c(c1)c(C1=C(c3c[nH]c4ccccc34)C(=O)NC1=O)cn2CCCN(C)C	-51.7
Cc1cc(C)cc(NC(=O)CN2C(=O)CCc3cc(Br)ccc32)c1	-39.5
Fc1ccc(CN(Cc2ccncc2)Cc2cccc3c2OCO3)cc1	-82.1*
CCc1nc(OCC(=O)Nc2ccccc2C)c2ccccc2n1	6.3
O=C(CCCN1C(=O)c2cccc3cccc(c23)C1=O)OCc1ccc2c(c1)OCO2	-1.4
CC(=O)Nc1ccc(-c2c(-c3ccccc3)ncn2Cc2ccco2)cc1	-3.3
O=C(Nc1nc(-c2ccccc2)cs1)C1CCCN1C(=O)OCc1ccccc1 (stereo not given)	107.3
Cc1noc(C)c1S(=O)(=O)N(C)C[C@@H]1OCc2ccccc2-c2ccccc2C(=O)N([C@@H](C)CO)C[C@@H]1C	32.3
SMILES	Tg IFNy HTS
O=C(C1CC2(CCNCC2)CN1)N1CCC(n2c(=O)[nH]c3ccccc32)CC1 (stereo not given)	-7.7
CC(C)n1ccc(-c2cc(C(=O)NCCc3cccnc3)c3ccccn23)n1	-15.0
CN1CC(=O)N(c2ccccc2)CC12CCN(S(=O)(=O)C1CC1)C2 (stereo not given)	-24.4
CNC(=O)[C@H]1C[C@@H]2CN(Cc3ccoc3)C[C@@H]2N1C	-1.7
Cc1occc1C(=O)N1CCOCC2(CCN(c3ncccn3)C2)C1 (stereo not given)	-3.2
CC(C)[C@H](O)C(=O)N[C@@H](C)C(=O)N[C@H]1C(=O)N(C)CCc2ccccc21	-6.0
CCS(=O)(=O)N1CCC2(CC1)OC(=O)C(C)=C2C(=O)NCC1CCCO1 (stereo not given)	31.4
C[C@H]1C[C@H]2CN(C(=O)c3ccc4c(c3)OCO4)C[C@H]2O1	24.2
CN(Cc1ccncc1)Cc1nc2ccccc2[nH]1	49.2
CCOc1ccc(C(=O)CCc2nc3ccccc3s2)cc1	10.9
Cc1nc(-c2ccccc2)nc2c1CCN(C)CC2	7.3
CC(C)N(CC[C@H](c1ccccc1)c1cc(CO)ccc1O)C(C)C	16.6
Cc1cc(C(=O)N2C[C@H]3C[C@@H]4[C@@](C2)(CN(Cc2ccc(Cl)cc2)S4(=O)=O)O3)no1	-7.0
CSc1ccc(C2c3[nH]c4ccccc4c3CCN2C(=O)CCc2ccccc2)cc1 (stereo not given)	-61.4
Cc1ccc(CN2CCN(C(=O)c3csc(C)n3)CC2=O)cc1	8.0
CO[C@@H]1CN(C)C(=O)c2ccc(NC(=O)Nc3ccccc3F)cc2OC[C@@H](C)N(CC2CC2)C[C@H]1C	205.8
Cc1ccc(OC(=O)c2c(-c3ccccc3)nnc3ccccc23)cc1	-105.6*
N#CCN1CCOC2(CCN(c3nccs3)CC2)c2ccccc21	-1.1
O=c1cc(-c2ccccc2)oc2cc(O)ccc12	27.9
CN1C(=O)C(CCC(=O)O)c2ccccc21 (stereo not given)	27.1
O=C(Cc1ccc2c(c1)CCC2)NCCN1CCC(O)(c2ccc(F)cc2)CC1	-75.8*
O=C(O)c1c2c(nc3ccccc13)CSc1ccc(Cl)cc1-2	23.0
Cc1nnsc1C(=O)N(Cc1ccccc1)C(C)C	-6.1
COc1ccc(-c2ncc(Cl)cn2)c2ccc(C)nc12	-37.7
Cc1ccc(-c2nc(C)c(CCNC(=O)C(=O)Nc3ccc(Cl)cc3)s2)cc1	83.4
SMILES	Tg IFNy HTS
Clc1ncnc2sc(-c3ccccc3)cc12	61.7
CSc1cccc(NC(=S)N2CCCCC2CCN2CCOCC2)c1 (stereo not given)	14.7
COc1ccc(-c2nc(Nc3cc(Cl)c(OC)cc3OC)c3ccccc3n2)cc1	17.6
CCOC(=O)c1oc2ccc(CNC3CCCCC3)c(Cl)c2c1C	-9.2
Cc1cc(C(=O)N2CCOc3c(O)cc(-c4ccccc4C)cc3C2)no1	-63.2
COc1ccc(OC)c(S(=O)(=O)NCCc2csc(-c3ccc(F)cc3)n2)c1	79.6
Cc1c(C(=O)N2c3ccccc3CC2C)oc2c1C(=O)CC(C)(C)C2 (stereo not given)	261.2
COc1ccccc1-c1nc(Cn2nnc(-c3nc(-c4cccnc4)no3)c2C)c(C)o1	-2.5
Cc1ccc(F)cc1NC(=O)c1nnn(Cc2nc(-c3ccc(Cl)cc3)oc2C)c1C	68.8
CCOc1cccc(C2c3[nH]c4ccccc4c3CCN2C(=O)c2ccccc2OC)c1 (stereo not given)	-105.1*
CN(C)CCNC(=O)c1cc(-c2cnc(NCc3ccccc3)nc2)cn1C	-36.5
COc1ccc(CN2CCc3nc(SCc4nc(-c5ccccc5)oc4C)[nH]c(=O)c3C2)cc1	-14.6
CCC(C)NS(=O)(=O)c1ccc(NC(=O)CNCc2cccs2)cc1 (stereo not given)	-46.7
CC(C)n1nc(-c2cc3cc(O)ccc3[nH]2)c2c(N)ncnc21	-64.5
COc1ncccc1-c1ccc(F)cc1O	0.0
Cc1ccc2c(Cl)cc(Cl)c(O)c2n1	-81.5*
COc1ccc(S(=O)(=O)NCCc2sc(-c3ccc(C)cc3)nc2C)cc1F	-42.0
CC(C)c1c(O)ccc2c1CCC1C(C)(C)CCC[C@]21C (stereo not given in full)	-46.3
COc1ccc(S(=O)(=O)Nc2ccc3c(c2)C(=O)N([C@@H](C)CO)C[C@@H](C)[C@@H](CN(C)C(=O)Nc2c(C)noc2C)OCCCC[C@H](C)O3)cc1	-77.9*
CC(=O)Nc1cc(OC(C)=O)c2nonc2c1OC(C)=O	-75.1*
Cc1cccc(-c2nnc(-c3nc(NCc4ccc(C)o4)c4ccccc4n3)o2)c1	-80.4*
CCc1ccccc1NC(=O)c1c(O)c2cccnc2n(-c2ccc(F)cc2)c1=O	-79.5*
CCOC(=O)CNc1nc(C(C)(C)C)nc2c1cnn2C	-3.5
O=C(Cn1ncc2c(N3CCCCCC3)ncnc21)NCc1ccc(C(F)(F)F)cc1	-81.9*
Cc1oc(-c2ccccc2)nc1Cc1noc(-c2ccncc2)n1	7.0
N#Cc1c(-c2cccnc2)c2c([nH]c1=O)-c1ccccc1OC2	-8.3
